High-throughput results: PubChem, several laboratories
In the library only some 1.5% were active in any assay of this set; here they are far more common.
CRFR2-BP ag = CRF-BP/CRF-R2 complex agonism; HEK293 CRF-R2/CRF-BP, calcium dye fluorescence (FLIPR); percent of saturating CRF peptide response; activation, % at 13.2 µM; 0.46% of 350,000 active; AID 588473;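 active = activation of at least 50%, plus an integration ratio under a set limit after plate pattern correction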
IDE act = activators of human insulin-degrading enzyme in cells; P14735; HEK cells, FAbeta-B cleavage, fluorescence polarization; 0% vehicle, 100% cell-free pure enzyme wells; activation, % at 5.96 µM; 0.073% of 340,000 active;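 active = activation above the mean of all tested compounds plus 3 SD, set per screening campaign, cut at about 17% in these data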
Cardiac RTF inh = cardiac RTF calcium desensitization | P19429+P45379 | IANBD-labeled cardiac RTF, Ca2+ fluorescence | inhibition, % at 7.15 µM | 0.12% of 340,000 active | AID 493244;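 active = inhibition above the mean inhibition of all tested compounds plus 3 SD, cut at about 17% in these data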;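 also: assay run at fixed EC70 calcium of 1.6 mM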
CRFBP-R2 block = antagonists of CRF-binding protein/CRF-R2 receptor complex; HEK293 CRF-R2/CRF-BP, CRF-induced calcium fluorescence; 0.59% of 350,000 active; AID 588475; inhibition, % at 11.8 µM;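 active = inhibition of the ligand-induced calcium signal above about 50% at the single tested concentration, limit read from the data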
RTF Ca sens act = increases calcium sensitivity of human cardiac regulated thin filaments | P19429+P45379 | IANBD-labeled TnC RTF fluorescence at EC20 calcium; 0% EC20 calcium, 100% full calcium | activation, % at 7.2 µM | 0.24% of 340,000 active;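 active = activation above the mean over all tested compounds plus 3 SD, cut at about 30% in these data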;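 also: rise in fluorescence read as greater calcium sensitivity of cardiac thin filaments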
IDE cell inh = inhibits human insulin-degrading enzyme in HEK cells; P14735; inhibition, % at 5.59 µM; 0.41% of 320,000 active; AID 434962; FAbetaB cleavage, fluorescence polarization;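 active = percent inhibition above the average of all tested compounds plus 3 SD, set per screening campaign, cut at about 16% in these data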;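 also: IDE supplied by intact live HEK cells; FP after avidin binding of uncleaved biotin substrate so inhibition keeps polarization high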
Hits are given with their value; i = inactive; nt = no result shown.

SMILES	CRFR2-BP ag	IDE act	Cardiac RTF inh	CRFBP-R2 block	RTF Ca sens act	IDE cell inh
Cc1ccc(C)c(NC(=S)NCCCN2CCOCC2)c1	i	i	i	125.5	i	i
Cc1cc(=O)oc2c(C)c(OCC(=O)c3ccccc3)ccc12	i	i	i	i	i	i
CCCCn1c(N)c(N(CC)C(=O)c2c(CC)noc2C)c(=O)[nH]c1=O	i	i	i	i	i	i
Fc1ccc2[nH]c3c(NCCN4CCOCC4)ncnc3c2c1	i	i	i	i	i	i
N#Cc1c(-c2ccc(Cl)cc2)n(O)c2ccccc12	57	i	i	63	i	nt
CCN(CC(=O)Nc1c(F)cccc1F)C(=O)C1CCN(S(=O)(=O)c2ccc(C)cc2C)CC1	i	i	i	i	i	i
O=C(Cn1c(=O)cnc2ccccc21)Nc1ccccc1N1CCOCC1	i	i	i	i	i	i
Cc1ccc2nc(-c3ccc(NC(=O)CN4CCN(C(=O)c5ccco5)CC4)cc3)sc2c1	i	i	i	i	i	18
CCCCCCCCCSc1n[nH]c(N)n1	i	i	i	68.9	i	i
c1cc(C2CCN(Cc3nc(-c4ccc5c(c4)OCO5)no3)CC2)ccn1	i	i	i	i	i	i
COc1ccc(Nc2nc(Cl)nc(NCc3ccco3)n2)c(OC)c1	i	i	i	55.9	i	i
Cc1ccc(S(=O)(=O)N2CCOCC2)cc1C(=O)NC1CCN(Cc2ccccc2)CC1	i	i	i	56	i	nt
Cc1ccc(NC(=O)C2CC(=O)N(C(C)C)C2)cc1Cl (stereo unspecified)	i	i	i	i	i	i
O=C(NC1CCN(Cc2ccccc2)C1)c1cc(S(=O)(=O)N2CCOCC2)ccc1Cl (stereo unspecified)	i	i	i	i	i	i
Cc1nn(CCCC(=O)NC2CCC(C)CC2)c(=O)c2nn(-c3ccccc3)c(C)c12 (stereo unspecified)	i	i	i	i	i	i
Cc1nc(-c2cccnc2)sc1C(=O)Nc1ccc(C(F)(F)F)cc1	i	i	i	i	i	i
CC12CCC(C/C1=N\OC(=O)c1c(F)cccc1F)C2(C)C (stereo unspecified)	i	i	i	95	i	i
Cc1cc(C)cc(Nc2c(F)c(F)c(F)c(F)c2C(=O)O)c1	i	nt	nt	52	nt	i
Cc1cc(C)n(-c2ccc(C(=O)Oc3ccc4c(c3)OCO4)cc2)n1	i	i	i	72.8	i	i
Clc1ccc(-c2nc(C3CCCCC3)no2)cc1	i	i	i	i	i	i
COc1ccccc1N1CCN(C(=O)/C=C/c2ccccc2)CC1	i	i	i	i	i	i
Cc1nnc(SCC(=O)c2cc(C)n(-c3ccc4c(c3)OCO4)c2C)s1	62.9	i	i	i	i	i
O=C(CCl)N1c2ccccc2Oc2ccc3ccccc3c21	i	i	i	i	226	nt
O=C(NCc1ccccc1)C1=C[C@H](c2ccccc2)C[C@H](OCc2ccc(CO)cc2)O1	i	i	i	83.5	i	i
CCOc1ccc(N(CC(=O)NC2CCCCC2C)S(=O)(=O)c2c(C)noc2C)cc1 (stereo unspecified)	i	i	i	i	i	i
CCN1C(=O)c2cccc3c(S(=O)(=O)Nc4ccccc4OC)ccc1c23	129	i	i	i	i	i
O=C1c2ccccc2C(O)(c2ccccc2)N1c1ccncc1 (stereo unspecified)	i	i	i	i	i	i
COc1ccc(CCNC(=O)c2nnn(CC(=O)Nc3cccc(F)c3)c2N)cc1OC	i	i	i	i	i	i
O=C(O)C=C(Br)Br	i	i	i	i	i	i
N#C/C(=C/c1ccc(Sc2nc3ccccc3[nH]2)o1)c1ccccc1F	i	i	i	i	i	i
